Structures are written as SMILES. Calls of active or inactive are those of the source. The calls were made as follows: active = hit-call score of the fitted dose curve at least 0.9, where 1 is the maximum; inactive = score below 0.9.

Assay [1] in a line: APR_HepG2_CellCycleArrest_24hr: Apredica 24-hour HepG2 Assay for Cell Cycle Arrest (AID 2282905).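 Also: cell cycle arrest scored as ratio of 2N to 4N nuclear DNA content.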 Particulars: imaging, actives raise or lower the signal. The method in brief:
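Cell cycle arrest is scored from nuclear DNA content measured by high-content imaging of Hoechst 33342-stained HepG2 cells following 24-hour treatment at ten concentrations up to 200 uM, with DMSO as baseline.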

The nature of assay [2]: APR_HepG2_NuclearSize_24hr: Apredica 24-hour HepG2 Assay for Nuclear Size (AID 2282907). To be noted: high-content imaging, actives raise or lower the signal. The method in brief:
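Compounds in DMSO (final 0.5%) were added to human HepG2 hepatoma cells at ten concentrations up to 200 uM for 24 hr. Fixed nuclei were stained with Hoechst 33342, and nuclear diameter was quantified from automated images.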

Assay [3] in a line: APR_HepG2_CellLoss_24hr: Apredica 24-hour HepG2 Assay for Cell Loss (AID 2282908).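 As to AC50: fit in both directions so a hit may be cell loss or gain.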 Particulars: high-content imaging. The method in brief:
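Cell number is quantified by fluorescence imaging of Hoechst 33342-stained nuclei following dosing at 0.39–200 uM in 0.5% DMSO. Curves are fitted in both directions from the DMSO baseline.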

The nature of assay [4]: APR_HepG2_MicrotubuleCSK_24hr: Apredica 24-hour HepG2 Assay for Microtubule CSK Stabilty (AID 2282909). Particulars: HepG2 microtubule cytoskeleton imaging, actives raise or lower the signal. The method in brief: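 Steps: dose HepG2 for 24 h (0.39–200 uM, 0.5% DMSO); fix 30 min in 3.7% formaldehyde at room temperature; permeabilize; stain alpha-tubulin 60 min; image microtubule cytoskeleton at 20x. Signal change fitted in both directions relative to DMSO.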

Assay [5] can be described thus: APR_HepG2_MitoticArrest_24hr: Apredica 24-hour HepG2 Assay for Mitotic Arrest (AID 2282910). To be noted: high-content imaging, actives raise or lower the signal. In a few lines:
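HepG2 human liver cells were exposed to compounds at 0.39–200 uM (10 concentrations, duplicate) in 0.5% v/v DMSO for 24 hr, then fixed and immunostained for phospho-histone H3 with Hoechst 33342. Mitotic arrest came from HCS fluorescent imaging, fitted bidirectionally against DMSO.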

The nature of assay [6]: APR_HepG2_MitoMembPot_24hr: Apredica 24-hour HepG2 Assay for Mitochondrial Membrane Potential (AID 2282911). To be noted: imaging, actives raise or lower the signal. The method in brief:
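HepG2 cells exposed 24 h to 0.39–200 uM compounds in duplicate, 0.5% v/v DMSO final. MitoTracker Red CMXRos 250 nM loaded 30 min before formaldehyde fixation; high-content imaging at 20x, bidirectional fit versus DMSO.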

The nature of assay [7]: APR_HepG2_MitoMass_24hr: Apredica 24-hour HepG2 Assay for Mitochondrial Mass (AID 2282912). To be noted: high-content imaging, actives raise or lower the signal. The method in brief:
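The liver line HepG2 was dosed in duplicate across a 0.39–200 uM series, with final DMSO held at 0.5% v/v, and harvested at 24 hr. High-content imaging measured mitochondrial dye staining.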

Assay [8] is described as follows: APR_HepG2_p53Act_24hr: Apredica 24-hour HepG2 Assay for p53 Activation (AID 2282913).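 Also: p53 protein immunofluorescence averaged per cell in HepG2 with Hoechst nuclei.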 To be noted: high-content imaging, actives raise or lower the signal. The method in brief: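 HepG2 cells exposed 24 h to compounds at 0.39–200 uM in duplicate, 0.5% v/v DMSO final; fixed, permeabilized, stained with anti-p53 antibody and Hoechst 33342; fluorescence imaging; bidirectional curve fit versus DMSO.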

Assay [9] can be described thus: APR_HepG2_CellCycleArrest_72hr: Apredica 72-hour HepG2 Assay for Cell Cycle Arrest (AID 2282914). Particulars: high-content imaging, actives raise or lower the signal. The method in brief: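 HepG2 cells exposed 72 h in duplicate to 0.39–200 uM compound, 0.5% DMSO final. Formaldehyde-fixed, Hoechst 33342-stained nuclei imaged at 20x, six fields per well; DNA content per valid cell quantified by cell-cycle image analysis, bidirectional fit versus DMSO.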

The nature of assay [10]: APR_HepG2_CellLoss_72hr: Apredica 72-hour HepG2 Assay for Cell Loss (AID 2282915). To be noted: high-content imaging. In a few lines: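 HepG2 cells were exposed for 72 hr to compounds at 0.39–200 uM (ten concentrations, duplicate) in 0.5% v/v final DMSO. Nuclei were stained with Hoechst 33342 after 3.7% formaldehyde fixation, imaged at 20x, and counted; fits bidirectional versus DMSO.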

The nature of assay [11]: APR_HepG2_P-H2AX_72hr: Apredica 72-hour HepG2 Assay for H2AX Phosphorylation (AID 2282916).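 Also: phospho-histone H2A.x immunostain intensity per cell marking DNA damage.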 To be noted: imaging, actives raise or lower the signal. In a few lines:
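Following 72 hr treatment with 0.39–200 uM compound, HepG2 cells were formaldehyde-fixed, permeabilized and stained for phospho-H2A.x; signal was measured by high-content imaging and fitted bidirectionally against DMSO controls.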

The nature of assay [12]: APR_HepG2_MitoMembPot_72hr: Apredica 72-hour HepG2 Assay for Mitochondrial Membrane Potential (AID 2282917). To be noted: imaging, actives raise or lower the signal. In a few lines: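 HepG2 cells exposed 72 h to compounds at 0.39–200 uM (0.5% v/v DMSO, duplicates); MitoTracker Red CMXRos 250 nM loaded 30 min before 3.7% formaldehyde fixation, imaged by HCS fluorescence. Bidirectional fit versus DMSO.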

Assay [13] in a line: APR_HepG2_MitoticArrest_72hr: Apredica 72-hour HepG2 Assay for Mitotic Arrest (AID 2282918). To be noted: high-content imaging, actives raise or lower the signal. In a few lines:
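HepG2 cells treated 72 h at 0.39–200 uM, 0.5% DMSO final; formaldehyde-fixed, stained with Hoechst 33342 and phospho-histone H3 antibody, imaged by high-content fluorescence; bidirectional fit versus DMSO.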

Assay [14] in a line: APR_HepG2_MicrotubuleCSK_72hr: Apredica 72-hour HepG2 Assay for Microtubule CSK Stabilty (AID 2282919). To be noted: HepG2 microtubule cytoskeleton, high-content imaging, actives raise or lower the signal. In a few lines:
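HepG2 human liver cells were dosed for 72 h at ten concentrations from 0.39 to 200 uM in duplicate (0.5% v/v DMSO final). Fixed, permeabilized cells were immunostained for alpha-tubulin (Cy5) with a Hoechst counterstain and imaged at 20x.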

Assay [15] can be described thus: APR_HepG2_P-H2AX_24hr: Apredica 24-hour HepG2 Assay for H2AX Phosphorylation (AID 2282920). To be noted: high-content imaging, actives raise or lower the signal. The method in brief:
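HepG2 cells dosed 24 h at 0.39–200 uM (10 points, duplicate, 0.5% DMSO final). Formaldehyde-fixed and permeabilized, then immunostained for phospho-H2A.x with Hoechst. Fluorescence quantified by high-content imaging, fitted bidirectionally versus DMSO.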

Assay [16] in a line: APR_HepG2_StressKinase_72hr: Apredica 72-hour HepG2 Assay for Stress Kinase (AID 2282921). To be noted: HepG2 stress kinase (phospho-c-Jun) imaging, actives raise or lower the signal. In a few lines: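 Fluorescence intensity of Cy3-tagged anti-phospho-c-Jun antibody, quantified per cell from Hoechst-defined nuclei across six images per well, served as the read-out following 72 h exposure (0.39–200 uM, 0.5% v/v DMSO).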

Assay [17] can be described thus: APR_HepG2_StressKinase_24hr: Apredica 24-hour HepG2 Assay for Stress Kinase (AID 2282922). Particulars: HepG2 stress kinase (phospho-c-Jun) imaging, actives raise or lower the signal. In a few lines:
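HepG2 cells exposed 24 hr to compound at 0.39–200 uM (10 concentrations, duplicate), 0.5% v/v DMSO final. Fixed in 3.7% formaldehyde, permeabilized with Triton X-100, immunolabeled for phospho-c-Jun with Hoechst 33342; HCS fluorescence imaging, bidirectional fit versus DMSO.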

Assay [18] in a line: APR_HepG2_p53Act_72hr: Apredica 72-hour HepG2 Assay for p53 Activation (AID 2282923).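 Also: average cellular p53 protein immunofluorescence intensity in HepG2 cells.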 Particulars: high-content imaging, actives raise or lower the signal. The method in brief: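 HepG2 monolayers receive test compounds in duplicate at ten concentrations (0.39 through 200 uM) for 72 hr. They are then formaldehyde-fixed, antibody-labelled for p53, Hoechst-stained and imaged, with activity fitted bidirectionally versus DMSO.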

Assay [19] in a line: APR_HepG2_MitoMass_72hr: Apredica 72-hour HepG2 Assay for Mitochondrial Mass (AID 2282924).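 Also: MitoTracker Red CMXRos stain intensity per cell imaged as mitochondrial mass.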 Particulars: high-content imaging, actives raise or lower the signal. The method in brief:
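HepG2 cells were exposed for 72 hr to compounds at 0.39–200 uM (ten concentrations, duplicate, 0.5% v/v DMSO final). Live cells were stained with 250 nM MitoTracker Red CMXRos for 30 min, then fixed in 3.7% formaldehyde and imaged by HCS fluorescence.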

Assay [20] is described as follows: APR_HepG2_NuclearSize_72hr: Apredica 72-hour HepG2 Assay for Nuclear Size (AID 2282925). To be noted: high-content imaging, actives raise or lower the signal. In a few lines:
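HepG2 cells were exposed to compounds at ten concentrations from 0.39 to 200 uM (duplicate, 0.5% DMSO final) for 72 hr. After fixation in 3.7% formaldehyde, nuclei were stained with Hoechst 33342 (2 ug/mL) and imaged at 20x.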

Turning to `CCCCCCCCn1sccc1=O`, the AC50 was 6.2 µM (active) in [1]; 10.7 µM (active) in assay [2]; 16.1 µM (active) in assay [3]; 79.4 µM (active) in [4]; 7.54 µM (active) in assay [5]; 53.4 µM (active) in [6]. Besides, the half-maximal activity concentration (AC50) in assay [8] was 3.62 µM (active); in [10], 5.76 µM (active); in assay [11] it was 4.92 µM (active); in assay [12], 96.1 µM (active); in assay [13], 3.77 µM (active); in assay [15] it was 6.1 µM (active). The AC50 is 5.97 µM (active) in assay [16], 3.47 µM (active) in assay [17], 3.54 µM (active) in [18] and 3.51 µM (active) in [19]. Further, the molecule was classed as inactive in assay [7], in assay [9], in assay [14] and in [20].
Take `ClC1=C(Cl)C2(Cl)C3C(Cl)C=CC3C1(Cl)C2(Cl)Cl` (centres undefined): the AC50 in assay [1] was 40.9 µM (active); in assay [2] it was 101 µM (active); in [3], 99.2 µM (active); in assay [4], 68.7 µM (active); in assay [5], 76.8 µM (active); in assay [7], 55 µM (active). Also, the AC50 in assay [8] was 67.9 µM (active); in assay [9] it was 26.7 µM (active); in [10], 56 µM (active); in assay [11], 65.9 µM (active); in [13], 51.3 µM (active); in [14] it was 88.5 µM (active). Besides, the half-maximal activity concentration (AC50) in assay [15] is 80.7 µM (active); in [16] it was 84.8 µM (active); in [18], 63.7 µM (active); in [19] it was 88.9 µM (active). Moreover, the call in assay [6], in assay [12], in [17] and in assay [20] was inactive.
On to `CCCCOC(=O)c1ccccc1C(=O)OCc1ccccc1`, for which the molecule was called inactive in assay [1], in [2], in assay [4], in assay [5], in assay [6] and in [7]. Moreover, the molecule was classed as inactive in assay [8], in assay [11], in [12], in assay [13], in assay [14] and in assay [15]. Besides, the molecule was called inactive in [16], in assay [17], in assay [19] and in assay [20]. Besides, the concentration at half-maximal activity (AC50) is 48.5 µM (active) in assay [3], 92.5 µM (active) in assay [9], 60.3 µM (active) in assay [10] and 98.9 µM (active) in assay [18].
Turning to `CCCCCCCCOC(=O)c1ccc(C(=O)OCCCCCCCC)c(C(=O)OCCCCCCCC)c1`, the outcome in assay [1], in [2], in [3], in [4], in assay [5] and in [6] was inactive. Moreover, the call in [7], in [8], in assay [9], in assay [10], in [11] and in assay [12] was inactive. The result in assay [13], in [14], in assay [15], in assay [16], in assay [17] and in assay [18] was inactive. Further, the outcome in assay [19] and in [20] was inactive.
Consider `COC(=O)Nc1nc2ccccc2[nH]1`, for which the concentration at half-maximal activity (AC50) in assay [1] is 15.4 µM (active); in assay [3] it was 7.04 µM (active); in [5], 3.45 µM (active); in assay [8] it was 3.13 µM (active); in assay [9], 13.4 µM (active); in assay [10], 5.59 µM (active). Further, the concentration at half-maximal activity (AC50) was 5.9 µM (active) in [11]; 5.54 µM (active) in assay [15]; 6.75 µM (active) in [16]; 36.3 µM (active) in [17]; 2.8 µM (active) in assay [18]; 5.43 µM (active) in assay [19]. Further, the AC50 in [20] was 9.08 µM (active). Also, the molecule was called inactive in assay [2], in assay [4], in assay [6], in assay [7], in assay [12] and in [13]. Besides, in [14], the outcome was inactive.
Regarding `C1=Cc2cccc3cccc1c23`, the molecule was called inactive in [2], in [3], in assay [4], in [5], in assay [6] and in assay [7]. In addition, the result in [8], in assay [9], in assay [10], in assay [11], in assay [12] and in assay [13] was inactive. Also, the result in [14], in [15], in assay [16], in [17], in assay [18] and in assay [19] was inactive. In addition, the outcome in assay [20] was inactive.

(Values after PubChem BioAssay (EPA / NIEHS).)
